# According to PubChem BioAssay (NCATS):
# Records with an inconclusive call do not appear. Entries that show only a call come without a potency. The source made the active and inactive calls. Unless noted, calls follow the shape of the dose curve; as a rule, active = well fitted curve in the direction sought with a large enough effect; inconclusive = small, poorly fitted or top-dose-only effect, or another doubt; inactive = no such curve, though single readings can be large; an effect the other way counts as inactive or inconclusive.
# Legend:
# [1] = target: Nicotinamide N-methyltransferase (Homo sapiens) (UniProt P40261); assay: Confirmatory Screen for Target Class Profiling of Small Molecule Inhibitors of Methyltransferases (AID 1745852); details: MTase-Glo luminescence, SAH detection, recombinant enzyme; measured here: NNMT max response; stronger effect = lower value
# Nicotinamide N-methyltransferase (Homo sapiens), sequence (P40261 whole entry, looked up): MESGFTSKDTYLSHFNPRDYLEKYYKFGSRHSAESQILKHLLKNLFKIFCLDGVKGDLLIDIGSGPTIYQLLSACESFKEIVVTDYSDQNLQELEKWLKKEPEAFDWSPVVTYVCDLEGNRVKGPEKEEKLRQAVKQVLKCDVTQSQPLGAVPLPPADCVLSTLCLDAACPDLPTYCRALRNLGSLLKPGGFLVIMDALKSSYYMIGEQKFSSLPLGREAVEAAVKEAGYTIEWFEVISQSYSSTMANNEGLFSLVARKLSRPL
# [2] = target: Phenylethanolamine N-methyltransferase (Homo sapiens) (UniProt P11086); assay: as above; details: MTase-Glo luminescence, SAH detection, recombinant enzyme; measured here: PNMT max response; stronger effect = lower value
# Phenylethanolamine N-methyltransferase (Homo sapiens), sequence (P11086 whole entry, looked up): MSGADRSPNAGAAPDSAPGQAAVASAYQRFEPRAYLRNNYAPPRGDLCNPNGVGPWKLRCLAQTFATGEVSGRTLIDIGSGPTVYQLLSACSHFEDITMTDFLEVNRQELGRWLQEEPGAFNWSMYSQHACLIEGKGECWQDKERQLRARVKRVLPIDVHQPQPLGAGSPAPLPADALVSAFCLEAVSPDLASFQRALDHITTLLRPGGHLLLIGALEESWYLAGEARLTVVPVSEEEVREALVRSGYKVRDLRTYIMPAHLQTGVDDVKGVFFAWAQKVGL
# [3] = target: Glutathione peroxidase 1 (Homo sapiens) (UniProt P07203); assay: Primary qHTS Assay for Inhibitors of Recombinant Selenoprotein Glutathione Peroxidase 1 (GPX1) (AID 1845191); details: recombinant GPX1, GR-coupled NADPH fluorescence, 15 min; series mostly up to 48.8 µM; also: nearly all actives have a fitted effect of over 65% in size
# Glutathione peroxidase 1 (Homo sapiens), sequence (P07203 whole entry, looked up): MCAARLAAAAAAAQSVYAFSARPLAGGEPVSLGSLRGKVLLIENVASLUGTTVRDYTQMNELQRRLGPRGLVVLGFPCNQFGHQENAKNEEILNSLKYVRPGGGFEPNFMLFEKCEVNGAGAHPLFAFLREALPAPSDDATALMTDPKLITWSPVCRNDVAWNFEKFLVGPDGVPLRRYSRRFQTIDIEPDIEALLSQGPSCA
# Outline: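 GR-coupled assay: compounds preincubated 30 min at room temperature with GPX1, then reaction started with CHP; final 10 nM GPX1, 1 mM GSH, 0.5 mM CHP, 0.5 mM NADPH, 100 nM GR, 0.01% BSA, pH 7.5 Tris buffer. NADPH fluorescence (340/450 nm) read at 0 and 15 min.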
# [4] = target: Phospholipid hydroperoxide glutathione peroxidase GPX4 (Homo sapiens) (UniProt P36969); assay: Primary qHTS Assay for Inhibitors of Recombinant Selenoprotein Glutathione Peroxidase 4 (GPX4) (AID 1845192); details: recombinant GPX4, GR-coupled NADPH fluorescence, 15 min; series mostly up to 50 µM; also: nearly all actives have a fitted effect of over 65% in size
# Phospholipid hydroperoxide glutathione peroxidase GPX4 (Homo sapiens), sequence (P36969 whole entry, looked up): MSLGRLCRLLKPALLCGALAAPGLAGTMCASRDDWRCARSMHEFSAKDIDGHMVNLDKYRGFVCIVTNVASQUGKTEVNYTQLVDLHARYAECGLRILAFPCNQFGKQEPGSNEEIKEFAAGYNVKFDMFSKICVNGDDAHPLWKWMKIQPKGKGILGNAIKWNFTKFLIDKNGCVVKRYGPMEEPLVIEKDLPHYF
# Outline: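 GR-coupled assay: recombinant GPX4 preincubated 30 min with compound at room temperature; final 200 nM GPX4, 1 mM GSH, 0.5 mM cumene hydroperoxide, 0.5 mM NADPH, 100 nM GR, 0.01% BSA, pH 7.5 Tris. NADPH fluorescence (340/450 nm) read at 0 and 15 min.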
# [5] = target: Luciferin 4-monooxygenase (Photinus pyralis) (UniProt P08659); assay: Primary firefly luciferase (FLuc) qHTS assay for identification of artifact compounds. (AID 1845220); details: purified firefly luciferase, luminescence, 5 min; series mostly up to 54.1 µM; also: nearly all actives have a fitted effect of over 60% in size
# Outline: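 Titrated compounds were incubated 15 min at RT, protected from light, with luciferin and ATP at 10 uM; reaction started with 10 nM FLuc, luminescence imaged at 5 min, and concentration-response fitted by Hill equation.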
# [6] = Primary fluorescence-based thiol-reactive (MSTI) qHTS assay for identification of artifact compounds. (AID 1845221); details: MSTI thiol-reactivity probe, 1 h; series mostly up to 53.8 µM;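 also: thiol-reactive compounds lower the probe fluorescence signal; nearly all actives have a fitted effect of over 65% in size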
# Outline: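 qHTS titration of compound; 4 uM MSTI, PBS pH 7.4, 2% DMSO; 1 h RT, dark; fluorescence 525/598 nm; normalized to Acetyl-MSTI and MSTI; 4-parameter Hill fit.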
# [7] = tested on: Nanoluciferase (engineered Oplophorus gracilirostris luciferase); assay: Primary Nanoluciferase (NLuc) qHTS assay for identification of artifact compounds. (AID 1845222); details: NLuc-conditioned medium, Nano-Glo luminescence, 5 min; series mostly up to 54.1 µM;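 also: NLuc secreted into diluted conditioned medium of S16 cells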
# Outline: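 qHTS format, against NLuc in S16 cell-conditioned medium. Nano-Glo substrate 1:100 was added after 15 min at room temperature. Luminescence was taken after a further 5 min.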
# [8] = Primary redox qHTS assay for identification of artifact compounds. (AID 1845223); details: Amplex Red/HRP redox cycling with DTT, fluorescence; series mostly up to 53.8 µM
# Outline: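 Amplex Red (25 uM) and HRP (250 mU/mL) in HBSS, with compounds for 15 min, then 250 uM DTT for 30 min, room temperature, dark. Fluorescence 525/598 nm read; normalized to DMSO and 10 uM DA3003; Hill fit.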
# [9] = Viability counterscreen for antagonist of constitutive androstane receptor (CAR) against the NCATS DSHEA and TCM libraries (AID 1794837); details: CAR reporter cell line viability counterscreen, qHTS; series mostly up to 40 µM;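 also: compound exposure lasted 24 h before viability reading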
# Outline: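 HepG2-CYP2B6-hCAR cells, 2,500/well, were exposed 24 hr at 37C to substances together with 48 uM CITCO (final). Viability was read as CellTiter-Fluor fluorescence (Ex/Em 405/540 nm) after 1 hr.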
# [10] = Viability counterscreen for agonist of constitutive androstane receptor (CAR) against the NCATS DSHEA and TCM libraries (AID 1794838); details: HepG2 cell viability counterscreen, CAR agonist assay, co-treated with 0.75 µM CAR antagonist; series mostly up to 40 µM;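 also: HepG2 cells with CYP2B6 reporter and hCAR plus 0.75 µM PK11195 antagonist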
# Outline: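 HepG2-CYP2B6-hCAR cells (2,500/well) treated 24 h at 37C with compounds plus 0.75 uM PK11195; viability read by CellTiter-Fluor fluorescence, Ex/Em 405/540 nm.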
# [11] = target: Nuclear receptor subfamily 1 group I member 3 (Homo sapiens) (UniProt Q14994); assay: Primary qHTS for agonist of constitutive androstane receptor (CAR) against the NCATS DSHEA and TCM libraries (AID 1794839); details: CAR agonist reporter cells, qHTS luminescence, CAR antagonist co-added at 0.75 µM; series mostly up to 40 µM;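 also: HepG2 cells expressing human CAR with a CYP2B6 reporter plus PK11195 antagonist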
# Nuclear receptor subfamily 1 group I member 3 (Homo sapiens), sequence (Q14994 whole entry, looked up): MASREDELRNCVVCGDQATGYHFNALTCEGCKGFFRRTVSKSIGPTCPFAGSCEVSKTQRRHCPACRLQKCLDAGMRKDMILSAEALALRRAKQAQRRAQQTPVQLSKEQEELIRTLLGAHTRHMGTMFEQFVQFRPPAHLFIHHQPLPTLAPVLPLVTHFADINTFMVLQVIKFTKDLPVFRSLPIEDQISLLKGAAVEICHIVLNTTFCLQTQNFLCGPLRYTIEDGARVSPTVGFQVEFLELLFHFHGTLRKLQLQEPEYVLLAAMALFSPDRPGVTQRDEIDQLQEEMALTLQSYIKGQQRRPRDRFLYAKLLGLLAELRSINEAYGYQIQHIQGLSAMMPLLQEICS
# Outline: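 HepG2-CYP2B6-hCAR cells, 2,500/well, attached 5 h, then dosed with 0.75 µM PK11195 (final) for 24 h at 37 °C. Luciferase luminescence read (ONE-Glo); CellTiter-Fluor viability (Ex/Em 405/540 nm) in same wells; CITCO positive control.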
# [12] = HepG2 viability counterscreen (readout 2: ATP content) against the NCATS DSHEA and TCM libraries (AID 1794840); details: ATP content luminescence; series mostly up to 27.3 µM
# Outline: (§1)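 HepG2 cells, 1,000/well, attached ~4 h, then exposed ~24 h at 37C to substances. Protease activity read by fluorescence of 25 uM GF-AFC (Ex/Em 380/510 nm) after 30 min; ATP then by CellTiter-Glo luminescence.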
# [13] = HepG2 viability counterscreen (readout 1: protease activity) against the NCATS DSHEA and TCM libraries (AID 1794841); details: qHTS concentration series; series mostly up to 27.3 µM;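 also: cells exposed to compounds for about 24 h before the protease read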
# Outline: as §1
# [14] = target: Cytochrome P450 2C9 (Homo sapiens) (UniProt P11712); assay: qHTS for inhibitors of CYP2C9 against the NCATS DSHEA and TCM libraries (AID 1919973); details: recombinant CYP2C9 enzyme activity, luminescence; series mostly up to 34.1 µM;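 also: luminogenic pro-luciferin CYP2C9 substrate turned into luciferin with NADPH regeneration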
# Cytochrome P450 2C9 (Homo sapiens), sequence (P11712 whole entry, looked up, canonical isoform): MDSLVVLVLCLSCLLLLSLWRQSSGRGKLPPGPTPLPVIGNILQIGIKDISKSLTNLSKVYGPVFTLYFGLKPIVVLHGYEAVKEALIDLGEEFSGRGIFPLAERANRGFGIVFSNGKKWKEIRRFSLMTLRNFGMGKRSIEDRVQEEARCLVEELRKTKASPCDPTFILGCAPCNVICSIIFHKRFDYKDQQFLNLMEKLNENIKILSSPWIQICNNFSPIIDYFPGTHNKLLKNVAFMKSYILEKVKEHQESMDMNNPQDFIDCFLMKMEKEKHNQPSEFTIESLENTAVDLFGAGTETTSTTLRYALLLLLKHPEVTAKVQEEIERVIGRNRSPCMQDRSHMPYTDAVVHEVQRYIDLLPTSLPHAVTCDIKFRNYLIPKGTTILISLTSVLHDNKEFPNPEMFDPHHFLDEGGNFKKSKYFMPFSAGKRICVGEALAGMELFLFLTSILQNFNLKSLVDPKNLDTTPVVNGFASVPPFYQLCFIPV
# Outline: (§2)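 Read-out is luminescence after P450-Glo detection (30 min, RT). Before that: 15 min compound–enzyme preincubation, then 30-45 min reaction with 1x NADPH regeneration solution, substrate concentration isoform-specific.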
# [15] = target: Metallo-beta-lactamase type 2 (Klebsiella pneumoniae) (UniProt C7C422); assay: qHTS to identify inhibitors of the New Delhi Metallo-beta-lactamase (NDM): assay validation screen against the NCATS LOPAC Collection (AID 1794843); details: NDM-1 enzyme, nitrocefin hydrolysis, absorbance 485 nm; series mostly up to 38.4 µM;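 also: nitrocefin turnover by NDM-1 measured as 485 nm absorbance at plateau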
# Metallo-beta-lactamase type 2 (Klebsiella pneumoniae), sequence (C7C422 whole entry, looked up): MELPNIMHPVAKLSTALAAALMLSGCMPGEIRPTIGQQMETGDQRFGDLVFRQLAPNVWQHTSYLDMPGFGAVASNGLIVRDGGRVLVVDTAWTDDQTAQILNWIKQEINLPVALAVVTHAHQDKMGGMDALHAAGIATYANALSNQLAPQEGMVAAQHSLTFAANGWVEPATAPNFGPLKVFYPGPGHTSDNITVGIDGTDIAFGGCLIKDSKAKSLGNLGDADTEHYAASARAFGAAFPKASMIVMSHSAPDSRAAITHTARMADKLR
# Outline: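 NDM-1 at 2 nM final in 50 mM HEPES pH 7.0, 1 uM ZnSO4, 0.01% Tween20, preincubated with LOPAC compounds pinned in DMSO; 50 uM nitrocefin (stock) added. Hydrolysis read as absorbance at 485 nm in the plateau phase.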
# [16] = target: Cytochrome P450 3A4 (Homo sapiens) (UniProt P08684); assay: qHTS for inhibitors of CYP3A4 against the NCATS DSHEA and TCM libraries (AID 1919971); details: recombinant CYP3A4 enzyme activity, luminescence qHTS; series mostly up to 34.1 µM;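 also: inhibition lowers luminescence from luciferin made by CYP3A4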
# Cytochrome P450 3A4 (Homo sapiens), sequence (P08684 whole entry, looked up): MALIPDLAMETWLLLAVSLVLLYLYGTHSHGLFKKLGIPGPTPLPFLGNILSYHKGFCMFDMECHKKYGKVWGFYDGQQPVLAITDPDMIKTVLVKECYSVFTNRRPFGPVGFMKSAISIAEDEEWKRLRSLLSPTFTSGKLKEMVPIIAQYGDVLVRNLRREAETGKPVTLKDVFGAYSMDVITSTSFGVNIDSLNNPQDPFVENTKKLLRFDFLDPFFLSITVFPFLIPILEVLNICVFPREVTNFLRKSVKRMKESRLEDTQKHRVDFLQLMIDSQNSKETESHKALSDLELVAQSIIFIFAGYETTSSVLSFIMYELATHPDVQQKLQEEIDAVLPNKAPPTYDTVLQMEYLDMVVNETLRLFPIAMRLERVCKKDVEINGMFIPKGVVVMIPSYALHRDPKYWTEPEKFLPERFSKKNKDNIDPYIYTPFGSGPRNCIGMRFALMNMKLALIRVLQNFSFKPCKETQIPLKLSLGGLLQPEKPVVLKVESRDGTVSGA
# Outline: as §2
# [17] = target: Cytochrome P450 2D6 (Homo sapiens) (UniProt P10635); assay: qHTS for inhibitors of CYP2D6 against the NCATS DSHEA and TCM libraries (AID 1919972); details: CYP2D6 enzymatic inhibition, luminescence qHTS; series mostly up to 34.1 µM
# Cytochrome P450 2D6 (Homo sapiens), sequence (P10635 whole entry, looked up): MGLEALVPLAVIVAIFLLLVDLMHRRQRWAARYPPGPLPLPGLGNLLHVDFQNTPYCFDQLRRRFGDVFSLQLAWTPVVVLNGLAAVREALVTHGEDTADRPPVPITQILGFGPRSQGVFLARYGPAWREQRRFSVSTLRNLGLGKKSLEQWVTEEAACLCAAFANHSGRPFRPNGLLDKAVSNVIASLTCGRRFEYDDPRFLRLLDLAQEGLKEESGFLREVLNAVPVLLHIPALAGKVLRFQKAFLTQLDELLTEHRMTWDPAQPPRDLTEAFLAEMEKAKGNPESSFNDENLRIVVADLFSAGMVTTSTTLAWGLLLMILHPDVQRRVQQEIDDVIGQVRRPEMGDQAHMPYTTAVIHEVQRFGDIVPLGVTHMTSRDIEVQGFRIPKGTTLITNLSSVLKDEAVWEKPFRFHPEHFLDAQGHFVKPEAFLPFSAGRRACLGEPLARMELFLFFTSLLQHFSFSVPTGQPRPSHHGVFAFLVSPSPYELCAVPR
# Outline: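 Luminescent P450-Glo read-out of CYP2D6 turnover of a luciferin substrate after NADPH-driven reaction of 30-45 min at room temperature. Compounds were first preincubated 15 min with enzyme at titrated concentrations; quinidine was the intraplate control.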
# [18] = NCATS anti-infectives library activity on the primary C. elegans qHTS viability assay (AID 1745855; calls by dose curve; also: potency is read from the fitted curve at half-maximal effect); details: C. elegans worm area imaging, day 7; series mostly up to 83.3 µM
# Outline: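 Viability read-out is GFP fluorescence of PE254-GFP-FLuc C. elegans, measured by laser cytometry (488 nm) at day 0, 3 and 7. Ten L1 worms per well were incubated 7 days at 21 °C with compounds and bacterial capsules in S medium.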
# [19] = target: Cytochrome P450 2C19 (Homo sapiens) (UniProt P33261); assay: qHTS for inhibitors of CYP2C19 against the NCATS DSHEA and TCM libraries (AID 1919974); details: CYP2C19 enzyme inhibition, luminescence qHTS; series mostly up to 34.1 µM;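 also: luminescence from luciferin released by CYP2C19 oxidation of a pro-luciferin substrate; potency is read from the fitted curve at half-maximal effect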
# Cytochrome P450 2C19 (Homo sapiens), sequence (P33261 whole entry, looked up): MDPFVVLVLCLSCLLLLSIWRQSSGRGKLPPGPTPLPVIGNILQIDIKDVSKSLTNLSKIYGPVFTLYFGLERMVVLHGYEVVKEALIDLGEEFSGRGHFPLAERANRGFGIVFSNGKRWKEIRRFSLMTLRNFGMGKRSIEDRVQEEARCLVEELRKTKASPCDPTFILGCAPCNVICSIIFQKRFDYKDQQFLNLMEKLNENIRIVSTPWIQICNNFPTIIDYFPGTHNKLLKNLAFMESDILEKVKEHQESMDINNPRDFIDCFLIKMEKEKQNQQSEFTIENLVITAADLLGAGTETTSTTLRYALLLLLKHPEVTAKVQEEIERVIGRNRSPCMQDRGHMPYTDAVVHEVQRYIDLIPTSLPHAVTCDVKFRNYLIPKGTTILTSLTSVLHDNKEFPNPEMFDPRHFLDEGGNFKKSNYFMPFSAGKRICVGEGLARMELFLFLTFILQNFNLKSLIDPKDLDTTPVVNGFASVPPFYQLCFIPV
# Outline: as §2
# [20] = NCATS anti-infectives library activity on HEK293 viability as a counter-qHTS vs the C. elegans viability qHTS (AID 1745854); details: HEK293 viability counter-screen; series mostly up to 41.8 µM;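 also: HEK293 cells exposed to compounds for 24 hr before the viability read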
# Outline: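 Compounds were acoustically plated (several concentrations, 1:5, final up to 41.7 uM), then 1500 HEK293 cells added per well and incubated 24 hr at 37C, 5% CO2. CellTiter-Glo was added and luminescence read after 10 min.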
compound,measurement,setting,value
CC(C)(C)CC(C)(C)c1ccc(OCCOCC[N+](C)(C)Cc2ccccc2)cc1,activity,[1],-59.7%
same,activity,[2],-7.81%
same,Potency,[3],inactive
same,Potency,[4],inactive
same,outcome,[5],inactive
same,Potency,[6],inactive
same,Potency,[7],inactive
same,outcome,[8],inactive
C=CCc1ccc(O)c(OC)c1,outcome,[9],inactive
same,outcome,[10],inactive
same,outcome,[11],inactive
same,outcome,[12],inactive
same,outcome,[13],inactive
same,Potency,[3],inactive
same,Potency,[4],inactive
same,outcome,[14],inactive
CC1(C)CCC(NC(=O)[C@@H](N)CCC(=O)O)CC1,outcome,[15],inactive
same,Potency,[3],inactive
same,Potency,[4],inactive
C[C@]12CC[C@@H]3c4ccc(O)cc4CC[C@H]3[C@@H]1CC[C@@H]2O,outcome,[15],inactive
same,Potency,[3],inactive
same,Potency,[4],inactive
CC(CCc1ccccc1)NCC(O)c1ccc(O)c(C(N)=O)c1 (stereo not given),outcome,[15],inactive
same,Potency,[3],inactive
same,Potency,[4],inactive
same,outcome,[5],inactive
same,Potency,[6],inactive
same,Potency,[7],inactive
same,outcome,[8],inactive
Nc1ccc(C(=O)O)cc1,outcome,[9],inactive
same,outcome,[10],inactive
same,outcome,[11],inactive
same,outcome,[12],inactive
same,outcome,[13],inactive
same,Potency,[3],inactive
same,Potency,[4],inactive
same,outcome,[16],inactive
same,outcome,[17],inactive
same,outcome,[14],inactive
C1CCc2nnnn2CC1,outcome,[15],inactive
same,Potency,[3],inactive
same,Potency,[4],inactive
COc1cccc2c1C(=O)c1c(O)c3c(c(O)c1C2=O)C[C@@](O)(C(=O)CO)C[C@@H]3O[C@H]1C[C@H](N)[C@H](O)[C@H](C)O1,Potency,[18],23 µM (active)
same,Potency,[4],inactive
CNCCC=C1c2ccccc2CCc2ccccc21,outcome,[15],inactive
same,Potency,[3],inactive
same,Potency,[4],inactive
O=C(O)c1cc2cc(Cc3cccnc3)ccc2o1,outcome,[15],inactive
same,Potency,[3],inactive
same,Potency,[4],inactive
Nc1nc2ncc(CNc3ccc(C(=O)N[C@@H](CCC(=O)O)C(=O)O)cc3)nc2c(=O)[nH]1,outcome,[9],inactive
same,outcome,[10],inactive
same,outcome,[11],inactive
same,outcome,[12],inactive
same,outcome,[16],inactive
same,outcome,[17],inactive
same,outcome,[14],inactive
same,Potency,[19],3.55 µM (active)
CC[C@@H](CO)NCCN[C@@H](CC)CO,Potency,[20],inactive
same,Potency,[3],inactive
same,Potency,[4],inactive
CCCCc1nc(Cl)c(CO)n1Cc1ccc(-c2ccccc2-c2nn[nH]n2)cc1,Potency,[20],inactive
same,Potency,[3],inactive
same,Potency,[4],inactive
OC[C@@H](O)[C@@H](O[C@@H]1O[C@H](CO)[C@H](O)[C@H](O)[C@H]1O)[C@H](O)[C@@H](O)CO,Potency,[3],inactive
same,Potency,[4],inactive
COC(=O)[C@@H]1CC2=CC(=O)CC[C@]2(C)[C@@]23O[C@@H]2C[C@@]2(C)[C@@H](CC[C@@]24CCC(=O)O4)[C@H]13,Potency,[3],inactive
same,Potency,[4],inactive
C#C[C@]1(O)CC[C@H]2[C@@H]3CCc4cc(OC5CCCC5)ccc4[C@H]3CC[C@@]21C,Potency,[3],inactive
same,Potency,[4],inactive
